Data published in PubChem BioAssay (NCI).
About 83,000 compounds went through this panel and 20% of them were active in at least one assay; those are over-represented in the sample as a whole.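 Cell lines were cultured in 96-well plates, exposed to a single compound concentration, and assessed for percent growth 48 hours later.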 Calls of active or inactive are those of the source. How the source made its calls: active means growth percent below 10; inactive means the rest.

Tests used:
Experiment in all cases: NCI-60 one-dose screen, 48 h (100 = growth as untreated, 0 = no growth, -100 = all killed)
DU-145 prostate = conditions: 10 µM unless noted
K-562 leukemia = conditions: 10 µM unless noted
MALME-3M melanoma = conditions: 10 µM unless noted
MDA-MB-231 breast = conditions: 10 µM unless noted
RXF 393 renal = conditions: 10 µM unless noted
SF-268 CNS = conditions: 10 µM unless noted
SF-295 CNS = conditions: 10 µM unless noted
SF-539 CNS = conditions: 10 µM unless noted
UACC-257 melanoma = conditions: 10 µM unless noted
M14 melanoma = conditions: 10 µM unless noted
HCT-15 colon = conditions: 10 µM unless noted
HT29 colon = conditions: 10 µM unless noted
SNB-75 CNS = conditions: 10 µM unless noted
SNB-19 CNS = conditions: 10 µM unless noted
U251 CNS = conditions: 10 µM unless noted
PC-3 prostate = conditions: 10 µM unless noted
SK-MEL-5 melanoma = conditions: 10 µM unless noted
UACC-62 melanoma = conditions: 10 µM unless noted
LOX IMVI melanoma = conditions: 10 µM
SK-MEL-28 melanoma = conditions: 10 µM unless noted

Measured: growth

CC1(O)CCCCCC1
inactive: DU-145 prostate 106% | K-562 leukemia 85.3% | MALME-3M melanoma 117% | MDA-MB-231 breast 106% | RXF 393 renal 108% | SF-268 CNS 101% | SF-295 CNS 98.7% | SF-539 CNS 102% | UACC-257 melanoma 101% | M14 melanoma 96.2% | HCT-15 colon 102% | HT29 colon 110% | SNB-75 CNS 86.3% | SNB-19 CNS 97.6% | U251 CNS 101% | PC-3 prostate 103% | SK-MEL-5 melanoma 101% | UACC-62 melanoma 100% | LOX IMVI melanoma 94.2% | SK-MEL-28 melanoma 106%

Cc1cc(I)nc2ccccc12
inactive: DU-145 prostate 120% | K-562 leukemia 108% | MALME-3M melanoma 114% | MDA-MB-231 breast 99.7% | RXF 393 renal 122% | SF-268 CNS 105% | SF-295 CNS 101% | SF-539 CNS 100% | UACC-257 melanoma 119% | M14 melanoma 111% | HCT-15 colon 105% | HT29 colon 109% | SNB-75 CNS 99.7% | SNB-19 CNS 107% | U251 CNS 110% | PC-3 prostate 96.8% | SK-MEL-5 melanoma 104% | UACC-62 melanoma 117% | LOX IMVI melanoma 100% | SK-MEL-28 melanoma 112%

Oc1ccc(Br)cc1Sc1cc(Br)ccc1O
active: SK-MEL-5 melanoma 2.54% | UACC-62 melanoma 7.3%
inactive: DU-145 prostate 76.4% | K-562 leukemia 49.2% | MALME-3M melanoma 40.9% | MDA-MB-231 breast 56.7% | RXF 393 renal 76.8% | SF-268 CNS 55.3% | SF-295 CNS 98.9% | SF-539 CNS 45.3% | UACC-257 melanoma 52.1% | M14 melanoma 39.9% | HCT-15 colon 36.6% | HT29 colon 116% | SNB-75 CNS 59.4% | SNB-19 CNS 41.3% | U251 CNS 46.9% | PC-3 prostate 65.4% | LOX IMVI melanoma 43.6% | SK-MEL-28 melanoma 38.9%

Clc1ccccc1C(c1ccccc1)(c1ccccc1)n1ccnc1
active: SK-MEL-5 melanoma -87%
inactive: DU-145 prostate 60.1% | K-562 leukemia 17% | MALME-3M melanoma 39.7% | MDA-MB-231 breast 59.1% | RXF 393 renal 23.6% | SF-268 CNS 57.5% | SF-295 CNS 19% | SF-539 CNS 52% | UACC-257 melanoma 54.4% | M14 melanoma 31% | HCT-15 colon 22.9% | HT29 colon 27.4% | SNB-75 CNS 44.1% | SNB-19 CNS 58.4% | U251 CNS 42% | PC-3 prostate 19.6% | UACC-62 melanoma 40.8% | LOX IMVI melanoma 36% | SK-MEL-28 melanoma 55.5%

Nc1nc(-c2ccccc2)nc(N)c1N=O
inactive: DU-145 prostate 88.8% | K-562 leukemia 31.7% | MALME-3M melanoma 91.3% | MDA-MB-231 breast 93.8% | RXF 393 renal 63.9% | SF-268 CNS 77.2% | SF-295 CNS 108% | SF-539 CNS 77.5% | UACC-257 melanoma 54.4% | M14 melanoma 67.3% | HCT-15 colon 53.6% | HT29 colon 14.5% | SNB-75 CNS 44.8% | SNB-19 CNS 88.7% | U251 CNS 52.4% | PC-3 prostate 79.9% | SK-MEL-5 melanoma 100% | UACC-62 melanoma 71.8% | LOX IMVI melanoma 66.7% | SK-MEL-28 melanoma 75.3%

CC(=O)N1CC(=O)NC1=S
inactive: DU-145 prostate 105% | K-562 leukemia 97.4% | MALME-3M melanoma 95% | MDA-MB-231 breast 98.3% | RXF 393 renal 104% | SF-268 CNS 98.2% | SF-295 CNS 102% | SF-539 CNS 101% | UACC-257 melanoma 90.4% | M14 melanoma 95.1% | HCT-15 colon 99.9% | HT29 colon 106% | SNB-75 CNS 89.2% | SNB-19 CNS 101% | U251 CNS 94.8% | PC-3 prostate 97.9% | SK-MEL-5 melanoma 103% | UACC-62 melanoma 96.1% | LOX IMVI melanoma 98.5% | SK-MEL-28 melanoma 108%

O=C1C=CC(=O)c2c(O)c(CO)c(CO)c(O)c21
inactive: DU-145 prostate 54.9% | K-562 leukemia 91.7% | MDA-MB-231 breast 89.6% | RXF 393 renal 98% | SF-268 CNS 111% | SF-295 CNS 95% | SF-539 CNS 104% | UACC-257 melanoma 94.4% | M14 melanoma 14% | HCT-15 colon 37.8% | HT29 colon 60% | SNB-75 CNS 55.9% | SNB-19 CNS 103% | U251 CNS 105% | PC-3 prostate 25.6% | SK-MEL-5 melanoma 73.8% | UACC-62 melanoma 93.3% | LOX IMVI melanoma 73.5%
active: MALME-3M melanoma 9.33%

Nc1ccc(C(=O)/C=C/c2ccccc2)cc1
inactive: DU-145 prostate 62.1% | K-562 leukemia 14.3% | MALME-3M melanoma 93.9% | MDA-MB-231 breast 98.2% | RXF 393 renal 104% | SF-268 CNS 85.8% | SF-295 CNS 101% | SF-539 CNS 102% | UACC-257 melanoma 108% | M14 melanoma 80.4% | HCT-15 colon 87% | HT29 colon 96.5% | SNB-75 CNS 104% | SNB-19 CNS 91.3% | U251 CNS 91.8% | PC-3 prostate 74.1% | SK-MEL-5 melanoma 102% | UACC-62 melanoma 97% | LOX IMVI melanoma 84.9% | SK-MEL-28 melanoma 113%

CC(C)(C)c1ccc(O)c(Br)c1
inactive: DU-145 prostate 105% | K-562 leukemia 120% | MALME-3M melanoma 99.8% | MDA-MB-231 breast 104% | RXF 393 renal 91.2% | SF-268 CNS 95.5% | SF-295 CNS 95.8% | SF-539 CNS 102% | UACC-257 melanoma 111% | M14 melanoma 95.8% | HCT-15 colon 104% | HT29 colon 103% | SNB-75 CNS 77% | SNB-19 CNS 95.9% | U251 CNS 106% | PC-3 prostate 101% | SK-MEL-5 melanoma 96.4% | UACC-62 melanoma 98.2% | LOX IMVI melanoma 98.3% | SK-MEL-28 melanoma 102%

COC(=O)c1nc(=S)[nH]c(C(=O)OC)c1C(=O)c1ccc(Cl)c(Cl)c1
inactive: DU-145 prostate 120% | K-562 leukemia 113% | MALME-3M melanoma 102% | MDA-MB-231 breast 102% | RXF 393 renal 112% | SF-268 CNS 111% | SF-295 CNS 99.8% | SF-539 CNS 102% | UACC-257 melanoma 111% | M14 melanoma 107% | HCT-15 colon 105% | HT29 colon 112% | SNB-75 CNS 92.7% | SNB-19 CNS 105% | U251 CNS 103% | PC-3 prostate 106% | SK-MEL-5 melanoma 101% | UACC-62 melanoma 102% | LOX IMVI melanoma 99.2% | SK-MEL-28 melanoma 124%

CC(CSc1n[nH]c(=S)s1)c1ccccc1 (stereo unspecified)
inactive: DU-145 prostate 117% | K-562 leukemia 103% | MALME-3M melanoma 110% | MDA-MB-231 breast 103% | RXF 393 renal 118% | SF-268 CNS 109% | SF-295 CNS 106% | SF-539 CNS 119% | UACC-257 melanoma 112% | M14 melanoma 106% | HCT-15 colon 110% | HT29 colon 126% | SNB-75 CNS 85.1% | SNB-19 CNS 102% | U251 CNS 107% | PC-3 prostate 102% | SK-MEL-5 melanoma 103% | UACC-62 melanoma 108% | LOX IMVI melanoma 97.6% | SK-MEL-28 melanoma 116%

COC1=CC(=O)c2c(O)c3c(c(O)c2C1=O)CC(C)(O)OC3 (stereo unspecified)
inactive: DU-145 prostate 12.7% | K-562 leukemia 13.4% | MDA-MB-231 breast 28.3% | RXF 393 renal 11.1% | SF-268 CNS 18.3% | SNB-75 CNS 41.8% | U251 CNS 17.3% | LOX IMVI melanoma 11.4%
active: MALME-3M melanoma -96.6% | SF-295 CNS 5.39% | SF-539 CNS -2.19% | UACC-257 melanoma 5.54% | M14 melanoma -52.4% | HCT-15 colon 0.909% | HT29 colon -10.8% | SNB-19 CNS 7.01% | PC-3 prostate 8.93% | SK-MEL-5 melanoma -92.4% | UACC-62 melanoma -14.2%

O=[N+]([O-])c1ccc(C2N(Cc3ccc(Cl)cc3)CCN2Cc2ccc(Cl)cc2)cc1
inactive: DU-145 prostate 107% | K-562 leukemia 67% | MALME-3M melanoma 109% | MDA-MB-231 breast 79.6% | RXF 393 renal 74.4% | SF-268 CNS 90.1% | SF-295 CNS 92.1% | SF-539 CNS 86.3% | UACC-257 melanoma 92% | M14 melanoma 86.2% | HCT-15 colon 84.9% | HT29 colon 73.3% | SNB-75 CNS 74.1% | SNB-19 CNS 96.7% | U251 CNS 87.6% | PC-3 prostate 82.3% | SK-MEL-5 melanoma 88.8% | UACC-62 melanoma 102% | LOX IMVI melanoma 96.9% | SK-MEL-28 melanoma 96.3%

[Cl-].[Rh+3].c1ccc(-c2ccnc3c2ccc2c(-c4ccccc4)ccnc23)cc1.c1ccc(-c2ccnc3c2ccc2c(-c4ccccc4)ccnc23)cc1.c1ccc(-c2ccnc3c2ccc2c(-c4ccccc4)ccnc23)cc1
active: SF-539 CNS -5.79% | SK-MEL-5 melanoma -38.1%
inactive: DU-145 prostate 126% | K-562 leukemia 34.7% | MALME-3M melanoma 94.3% | MDA-MB-231 breast 93.6% | RXF 393 renal 22.1% | SF-268 CNS 95% | SF-295 CNS 69.5% | UACC-257 melanoma 63.6% | M14 melanoma 45.7% | HCT-15 colon 106% | HT29 colon 99% | SNB-75 CNS 102% | SNB-19 CNS 57.5% | U251 CNS 30.8% | PC-3 prostate 75.5% | UACC-62 melanoma 97.7% | LOX IMVI melanoma 88.7%

CC(C)c1ccc(C(=O)OC2CCCC2)cc1
inactive: DU-145 prostate 106% | K-562 leukemia 120% | MALME-3M melanoma 101% | MDA-MB-231 breast 103% | RXF 393 renal 118% | SF-268 CNS 95.1% | SF-295 CNS 106% | SF-539 CNS 108% | UACC-257 melanoma 125% | M14 melanoma 93.9% | HCT-15 colon 95.3% | HT29 colon 113% | SNB-75 CNS 90.4% | SNB-19 CNS 102% | U251 CNS 109% | PC-3 prostate 89.9% | SK-MEL-5 melanoma 98.7% | UACC-62 melanoma 97.7% | LOX IMVI melanoma 95% | SK-MEL-28 melanoma 108%

COc1cc(NCc2ccc3nc(N)nc(N)c3c2C)cc(OC)c1OC (tested in a mixture with another compound)
inactive: DU-145 prostate 49.6% | K-562 leukemia 27.9% | MALME-3M melanoma 37.2% | MDA-MB-231 breast 61.6% | RXF 393 renal 30.1% | SF-268 CNS 24.1% | SF-295 CNS 17.1% | SF-539 CNS 25.3% | UACC-257 melanoma 23.5% | M14 melanoma 20.9% | HCT-15 colon 26.1% | HT29 colon 20% | SNB-75 CNS 33.1% | SNB-19 CNS 31.8% | U251 CNS 31.2% | PC-3 prostate 23.4% | SK-MEL-5 melanoma 21.1% | UACC-62 melanoma 30.5% | LOX IMVI melanoma 16.3%
